Source: PubChem BioAssay (Tox21)
Results filed as inconclusive are left out. Active and inactive are the calls of the source. The call rests on the fitted dose curve; in most records, active means well fitted cell-killing curve with a large enough effect in the repeat runs; inconclusive means weak or mixed curves, or effect the other way; inactive means flat fitted curve, though single readings scatter.

Experiment: qHTS assay to identify small molecule antagonists of the androgen receptor (AR) signaling pathway using the MDA cell line in the presence of 0.5 nM R1881 - cell viability counter screen (AID 1259242); further: nearly all actives have a fitted effect of over 45% in size
Conditions: MDA-kb2 viability, CellTiter-Fluor protease fluorescence, 16 h; series mostly up to 92.4 µM
Source text: U.S. Tox21 Program National Center for Advancing Translational Sciences [NCATS] NIH Chemical Genomics Center [NCGC] U.S. Environmental Protection Agency [EPA] National Institutes of Environmental Health Sciences [NIEHS] National Toxicology Program [NTP] U.S. Food and Drug Administration [FDA] Tox21 Assay Overview: Androgen receptor (AR) is an important member of the nuclear receptor family. Its signaling plays a critical role in AR-dependent prostate cancer and other androgen related diseases. Considerable attention has been given in the past decades to develop methods to study and screen for the environmental chemicals that have the potential to interfere with metabolic homeostasis, reproduction, developmental and behavioral functions. Therefore AR binding assay for screening androgen antagonists can be used to identify potential endocrine disruptors. MDA-kb2 cells (from ATCC, deposited by Wilson et al.) were used to screen for AR inhibitors against Tox21 compound libraries. These cells are human breast carcinoma cells that were stably transfected with a luciferase reporter gene under control of the MMTV promoter that contains response elements for both androgen receptor (AR) and glucocorticoid receptor (GR). The current screening for identification of AR inhibitors against Tox21 libraries used lower concentration of (0.5 nM) R1881 as a stimulator. The cytotoxicity of the Tox21 compound libraries against MDA-kb2 cell line was tested by measuring live-cell protease activity using CellTiter-Fluor assay in the same wells.
Tox21 Assay Protocol Summary: MDA-kb2 cells (cells cultured without CO2) were dispensed at 3,000 cells/well in 4 uL of culture medium into white wall/solid-bottom 1536-well plates (Corning Life Sciences, Corning, NY) using a Multidrop Combi (ThermoFisher Scientific, Waltham, MA) dispenser. After the assay plates were incubated at a 37C and 0% CO2 for 5 hr, 23 nL of compounds dissolved in DMSO, positive controls or DMSO only was transferred to the assay plate by a Pintool station (Kalypsys, San Diego, CA). The transfer of compounds was followed by the addition of 1 uL of 0.5 nM (final concentration) agonist (R1881)/culture medium using a Flying Reagent Dispenser (FRD, Aurora Discovery, San Diego, CA). The plates were incubated at 37C and 0% CO2 for 16 hr. For cytotoxicity assay, 1 uL of CellTiter-Fluor reagent (Promega Corporation, Madison, WI) was added to each well using the FRD and after 30 min incubation at 37C and 0% CO2, The fluorescence intensity was measured using ViewLux plate reader (PerkinElmer, Shelton, CT).
With CCCCNc1ccc(C(=O)OCCN(C)C)cc1 the outcome was “inactive”. In the case of Cc1cccc(C)c1OCC(C)N (stereo not given), the outcome is reported as “inactive”. In the case of C=C1CC/C=C(\C)CC[C@@H]2[C@@H]1CC2(C)C, the outcome is reported as “inactive”. With C=C(C)C(=O)OCCNC(C)(C)C the outcome was “inactive”. In the case of Cc1cccc2nccnc12, the outcome is reported as “inactive”. With CCNC(=O)C1CC(C)CCC1C(C)C (stereo not given) the outcome was “inactive”. With CC(C)(C)c1nnc(NS(=O)(=O)c2ccc(N)cc2)s1 the outcome was “inactive”. For CC(=O)N[C@@H](CCC(=O)O)C(=O)O, the outcome was “inactive”. With CC(C)C[C@H](NC(=O)CNC(=O)[C@H](Cc1ccc(O)cc1)NC(=O)[C@H](CO)NC(=O)[C@H](Cc1c[nH]c2ccccc12)NC(=O)[C@H](Cc1cnc[nH]1)NC(=O)[C@@H]1CCC(=O)N1)C(=O)N[C@@H](CCCN=C(N)N)C(=O)N1CCC[C@H]1C(=O)NCC(N)=O (stereo in doubt) the outcome was “inactive”. In the case of NS(=O)(=O)c1ccc(NC(=O)CCC(=O)O)cc1, the outcome is reported as “inactive”. With COc1ccc(Br)c(C)c1 the outcome was “inactive”. For O=Cc1ccc(Cl)c(Cl)c1, the outcome was “inactive”. With C=C(C)C(=O)OCCN(CC)CC the outcome was “inactive”. With COC(=O)CCCCCCCC(=O)OC the outcome was “inactive”. With CN(C)CCOCCO the outcome was “inactive”. For CC/C=C\CC1=C(C)CCC1=O, the outcome was “inactive”. With CC(C)=O the outcome was “inactive”. With C=Cc1ccccn1 the outcome was “inactive”. With Nc1ccc2cc(S(=O)(=O)O)cc(O)c2c1 the outcome was “inactive”. With O=C(O)CCSSCCC(=O)O the outcome was “inactive”. For CC(C)C(=O)OCCc1ccccc1, the outcome was “inactive”. For OCCC(F)(F)C(F)(F)C(F)(F)C(F)(F)C(F)(F)C(F)(F)C(F)(F)C(F)(F)F, the outcome was “inactive”. With CC(C(=O)O)c1ccc2c(c1)CC(=O)c1ccccc1S2 (stereo not given) the outcome was “inactive”. In the case of CC[C@H](C)C(=O)O[C@H]1C[C@H](O)C=C2C=C[C@H](C)[C@H](CC[C@@H](O)C[C@@H](O)CC(=O)O)[C@H]21, the outcome is reported as “inactive”. For CCOc1cc([N+](=O)[O-])c(OCC)cc1N1CCOCC1, the outcome was “inactive”. For COc1cc(NS(=O)(=O)c2ccc(N)cc2)nc(OC)n1, the outcome was “inactive”. In the case of CCOC(=O)CC(=O)c1ccccc1, the outcome is reported as “inactive”. In the case of Cc1ccsc1/C=C/C1=NCCCN1C, the outcome is reported as “inactive”. With CCN(CC)CC(=O)Nc1c(C)cccc1C the outcome was “inactive”. In the case of CCC(C=O)CC, the outcome is reported as “inactive”. For C=C(C)C(=O)OCCOP(=O)(O)OCCOC(=O)C(=C)C, the outcome was “inactive”. With C=C(C)C1CCC(C)(O)CC1 (stereo not given) the outcome was “inactive”. In the case of CCCCCCCCOS(=O)(=O)O, the outcome is reported as “inactive”. For CCC(C)NC(N)=O (stereo not given), the outcome was “inactive”. With O=C(O)Cc1ccc(Cl)cc1Cl the outcome was “inactive”. For Cc1c(I)c(=O)n(-c2ccccc2)n1C, the outcome was “inactive”. With O=S(=O)(O)c1ccc2cc(O)c(S(=O)(=O)O)cc2c1 the outcome was “inactive”. For CC(C)CCCCOC(=O)c1ccccc1C(=O)OCCCCC(C)C, the outcome was “inactive”. In the case of CCn1ccc(NS(=O)(=O)c2ccc(N)cc2)nc1=O, the outcome is reported as “inactive”. In the case of O=C(NCCN1CCOCC1)c1ccc(Cl)cc1, the outcome is reported as “inactive”.
